This is part of a sample that, as a whole, favours compounds with a hit. Of some 83,000 tested, about 20% had one in any assay.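 The test compound was applied at a single concentration to cells in 96-well plates for 48 hours, and percent growth was recorded.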 Calls of active or inactive are those of the source. The calls were made as follows: active = growth percent below 10; inactive = the rest.
Columns and labels:
Test in all cases: NCI-60 one-dose screen, 48 h (100 = growth as untreated, 0 = no growth, -100 = all killed)
NCI-H23 lung = settings: 10 µM unless noted
NCI-H322M lung = settings: 10 µM unless noted
HOP-62 NSCLC = settings: 10 µM unless noted
NCI-H460 lung = settings: 10 µM unless noted
HOP-92 NSCLC = settings: 10 µM
NCI-H522 lung = settings: 10 µM unless noted
A549/ATCC NSCLC = settings: 10 µM unless noted
786-0 renal = settings: 10 µM unless noted
COLO 205 colon = settings: 10 µM unless noted
NCI-H226 lung = settings: 10 µM unless noted

Measured: growth

CN1CCN(Cc2ccc(NC(=O)c3cncc(C#Cc4cnc5ccc(OCC6(C)COC6)nn45)c3)cc2C(F)(F)F)CC1
active: NCI-H23 lung -76.2% | NCI-H322M lung -81.2% | HOP-62 NSCLC -69.4% | NCI-H460 lung -77.5% | HOP-92 NSCLC -70.6% | NCI-H522 lung -28.3% | A549/ATCC NSCLC -43.8% | 786-0 renal -55.4% | COLO 205 colon -58.5%

CNC(=O)c1c(NC(=O)c2cccc(C(F)(F)F)c2F)sc2c1CCC(=O)C2
inactive: NCI-H322M lung 82.4% | HOP-62 NSCLC 22.4% | A549/ATCC NSCLC 14.7% | 786-0 renal 18.1%
active: NCI-H23 lung 8.64% | NCI-H460 lung 7.32% | HOP-92 NSCLC -21.5% | NCI-H522 lung 4.78% | COLO 205 colon -6.56%

N#Cc1cccc(CN2CCC3=C(C2)C(=O)N(Cc2ccc(Cl)cc2)C2=NCCCN23)c1
inactive: NCI-H23 lung 28.4% | NCI-H322M lung 48.8% | HOP-62 NSCLC 26% | NCI-H460 lung 18.9% | HOP-92 NSCLC 26.1% | NCI-H522 lung 14.4% | A549/ATCC NSCLC 29% | 786-0 renal 44.4%
active: COLO 205 colon -31%

CCCn1cnc2c(c1=N)C(c1ccc(Cl)cc1)c1sc3c(CC)cccc3c1O2 (stereo not given)
inactive: NCI-H23 lung 19.2% | NCI-H322M lung 45.8% | HOP-62 NSCLC 31.1% | A549/ATCC NSCLC 30.4% | 786-0 renal 30%
active: NCI-H460 lung 7.5% | NCI-H522 lung -25.7% | COLO 205 colon -14.3%

COc1ccccc1-n1cc(C#N)c(N)c1C(=O)c1ccc(C)cc1
inactive: NCI-H23 lung 89.4% | NCI-H322M lung 90.8% | HOP-62 NSCLC 77.7% | NCI-H460 lung 101% | NCI-H522 lung 64% | A549/ATCC NSCLC 89.8% | 786-0 renal 94.8% | COLO 205 colon 95.6%

Cc1noc(C)c1CSc1nc2ccccc2n1-c1ccccc1
inactive: NCI-H23 lung 90.9% | NCI-H322M lung 104% | HOP-62 NSCLC 69% | NCI-H460 lung 107% | HOP-92 NSCLC 74.7% | A549/ATCC NSCLC 91.2% | 786-0 renal 82.6% | COLO 205 colon 105%

Cc1ccc2sc3c(c2c1)OC(N)=C(C#N)C3c1cccc(F)c1 (stereo not given)
inactive: NCI-H23 lung 22.4% | NCI-H322M lung 42.5% | A549/ATCC NSCLC 11.5% | 786-0 renal 11.7%
active: HOP-62 NSCLC 9.3% | NCI-H460 lung -13.4% | NCI-H522 lung -33.7% | COLO 205 colon -40.3%

CC1(C)CC[C@]2(C(=O)N3CCOCC3)CC[C@]3(C)C(=CC[C@@H]4[C@@]5(C)C/C(=C/c6ccco6)C(=O)C(C)(C)[C@@H]5CC[C@]43C)[C@@H]2C1
inactive: NCI-H23 lung 86.6% | NCI-H322M lung 102% | HOP-62 NSCLC 87% | NCI-H460 lung 98.5% | HOP-92 NSCLC 77.8% | A549/ATCC NSCLC 87.8% | 786-0 renal 79.5% | COLO 205 colon 108%

Brc1ccccc1/C=N/Nc1nc(N/N=C/c2ccccc2Br)nc(N2CCOCC2)n1
inactive: NCI-H23 lung 105% | NCI-H322M lung 96.8% | HOP-62 NSCLC 108% | NCI-H460 lung 103% | HOP-92 NSCLC 112% | NCI-H522 lung 86.6% | A549/ATCC NSCLC 97.1% | 786-0 renal 61.3% | COLO 205 colon 86.1%

Clc1nc2ccccc2nc1-c1nnc(C2CCCCC2)o1
inactive: NCI-H23 lung 86.3% | NCI-H226 lung 84.7% | NCI-H322M lung 97.8% | HOP-62 NSCLC 106% | NCI-H460 lung 97.5% | NCI-H522 lung 99% | A549/ATCC NSCLC 98.4% | 786-0 renal 106% | COLO 205 colon 110%

CC(Nc1c(C#N)cnc2ccc(-c3cnc(N)nc3)cc12)c1ccccc1 (stereo not given)
active: NCI-H322M lung 6.93% | HOP-92 NSCLC -17.3% | NCI-H522 lung 7.27%
inactive: NCI-H23 lung 13.1% | HOP-62 NSCLC 10.6% | NCI-H460 lung 13.1% | A549/ATCC NSCLC 11.6% | 786-0 renal 12.2% | COLO 205 colon 24%

CNCc1cccc2c1OCCCCCCC(C)(O)CC(C)(C)S(=O)(=O)c1ccc(cc1)-c1cnc(N)c(n1)C(=O)N2 (stereo not given)
inactive: NCI-H226 lung 43.5% | NCI-H322M lung 46.2% | HOP-62 NSCLC 59.2% | A549/ATCC NSCLC 11.4%
active: NCI-H23 lung 9.01% | NCI-H460 lung -56.3% | NCI-H522 lung -66.8% | 786-0 renal -11.9% | COLO 205 colon -48.2%

Cc1ccc(-c2cc3nc(C(Cl)Cl)nc(-c4ccco4)n3n2)cc1
inactive: NCI-H23 lung 59.8% | NCI-H522 lung 94.5% | 786-0 renal 59.5%
active: NCI-H322M lung 2.67% | HOP-62 NSCLC -12.3% | NCI-H460 lung -21.6% | HOP-92 NSCLC -0.128% | A549/ATCC NSCLC 2.51% | COLO 205 colon -39.4%

C=C(C=O)[C@@H]1CC[C@]2(C)[C@H](CC=C3[C@H]4[C@@H](C)[C@H](C)CC[C@]4(C(=O)OC)CC[C@]32C)[C@@]1(C)CCC#N
inactive: NCI-H322M lung 32.9% | HOP-62 NSCLC 20.7% | A549/ATCC NSCLC 80.6%
active: NCI-H23 lung -6.81% | NCI-H460 lung 1.89% | HOP-92 NSCLC -31.6% | NCI-H522 lung -1.56% | 786-0 renal 5.57% | COLO 205 colon 3.46%

CS(=O)(=O)Nc1cc(-c2ccc3ncc(C#N)c(N[C@H](CO)c4ccccc4)c3c2)cnc1Cl
inactive: NCI-H23 lung 45.2% | NCI-H322M lung 78.3% | HOP-62 NSCLC 46.8% | NCI-H460 lung 74.3% | NCI-H522 lung 25.7% | A549/ATCC NSCLC 83.5% | 786-0 renal 54.8% | COLO 205 colon 57%
active: HOP-92 NSCLC -2.14%

Nc1nc(N)c2c(n1)NC(c1ccc(C(F)(F)F)cc1)CC(c1ccc(Nc3nc(NCCO)nc(N4CCOCC4)n3)cc1)=N2 (stereo not given)
inactive: NCI-H23 lung 72.8% | NCI-H226 lung 70.2% | NCI-H322M lung 95.6% | HOP-62 NSCLC 47.1% | NCI-H460 lung 48.3% | NCI-H522 lung 52.5% | A549/ATCC NSCLC 74.4% | 786-0 renal 62.7% | COLO 205 colon 71.1%

CCCCCCCn1cc2c(N[C@H](C)c3ccccc3)ncnc2n1
inactive: NCI-H226 lung 100% | NCI-H322M lung 101% | HOP-62 NSCLC 95.7% | NCI-H460 lung 104% | HOP-92 NSCLC 94% | NCI-H522 lung 99.6% | A549/ATCC NSCLC 106% | 786-0 renal 105% | COLO 205 colon 115%

C[C@@H]1C[C@H]2C(=O)O[C@@H](C)C(NC(=O)[C@H](Cc3cc(F)cc(F)c3)NC(=O)Nc3ccc(Cl)cc3F)C(=O)N3CCC[C@H]3C(=O)N3CCCC[C@H]3C(=O)N[C@@H](CO)C(=O)N2C1 (stereo not given in full)
inactive: NCI-H23 lung 37.9% | NCI-H322M lung 48.6% | HOP-62 NSCLC 33.4% | NCI-H460 lung 14.5% | NCI-H522 lung 19.4% | A549/ATCC NSCLC 26.2% | 786-0 renal 42.2%
active: COLO 205 colon -23%

O=C(CSc1nc2ccccc2c(=O)n1-c1ccccc1)Nc1ccc(-c2nc3ccc([N+](=O)[O-])cc3[nH]2)cc1
inactive: NCI-H226 lung 82% | NCI-H322M lung 97.8% | HOP-62 NSCLC 99.1% | NCI-H460 lung 63.5% | HOP-92 NSCLC 99.1% | NCI-H522 lung 75.2% | A549/ATCC NSCLC 93.4% | 786-0 renal 95.2% | COLO 205 colon 110%

COc1ccc(-c2nc(C(Cl)Cl)nc3cc(-c4ccccc4)nn23)cc1
inactive: NCI-H226 lung 63.2% | 786-0 renal 68.8%
active: NCI-H322M lung -33.8% | HOP-62 NSCLC -11.5% | NCI-H460 lung -75.9% | HOP-92 NSCLC -14.8% | NCI-H522 lung -59.4% | A549/ATCC NSCLC -42.9% | COLO 205 colon -74.6%

CC(C)(C)n1cc(-c2ccnc(NCCCNS(=O)(=O)c3cccc(F)c3)n2)c(-c2ccc(Cl)c(O)c2)n1
inactive: NCI-H23 lung 100% | NCI-H322M lung 90.9% | HOP-62 NSCLC 111% | NCI-H460 lung 93.6% | NCI-H522 lung 89.9% | A549/ATCC NSCLC 93.6% | 786-0 renal 99.7% | COLO 205 colon 114%

O=C(c1ccc(Cl)cc1)C1[C@H](c2ccc(Cl)cc2)[C@@H](c2ccccc2)NC12C(=O)Nc1ccccc12 (stereo not given in full)
inactive: NCI-H226 lung 53.5% | NCI-H322M lung 65.5% | HOP-62 NSCLC 69.6% | NCI-H460 lung 32.7% | HOP-92 NSCLC 50.4% | NCI-H522 lung 78% | A549/ATCC NSCLC 42.6% | 786-0 renal 64.2% | COLO 205 colon 73%

CCOc1ccc(NC2=C(Cl)C(=O)c3nc(C)ccc3C2=O)cc1
inactive: NCI-H322M lung 32.4% | HOP-62 NSCLC 72.1% | NCI-H460 lung 13.4% | A549/ATCC NSCLC 46.2% | COLO 205 colon 98.2%
active: NCI-H226 lung -52.6% | HOP-92 NSCLC -87% | NCI-H522 lung -61.6% | 786-0 renal 8.39%

NS(=O)(=O)c1ccc(Nc2nc(N/N=C/c3ccc(Cl)cc3)nc(Nc3ccccc3)n2)cc1
inactive: NCI-H226 lung 81.4% | NCI-H322M lung 93.1% | HOP-62 NSCLC 83.1% | NCI-H460 lung 72.2% | HOP-92 NSCLC 91% | NCI-H522 lung 79.1% | A549/ATCC NSCLC 62.6% | 786-0 renal 40.3% | COLO 205 colon 73.8%

C=CCOc1cccc(/C=C2\SC(=S)N(C3CC(=O)N(c4ccc(Br)cc4)C3=O)C2=O)c1 (stereo not given)
inactive: NCI-H226 lung 101% | NCI-H322M lung 102% | HOP-62 NSCLC 100% | NCI-H460 lung 104% | HOP-92 NSCLC 107% | NCI-H522 lung 101% | A549/ATCC NSCLC 105% | 786-0 renal 104% | COLO 205 colon 126%

CC(=O)c1ccc(Nc2nc(SCC(C)C)nc(-c3ccccc3)c2C#N)cc1
inactive: NCI-H226 lung 55.5% | NCI-H322M lung 94.9% | HOP-62 NSCLC 25.9% | NCI-H460 lung 105% | HOP-92 NSCLC 44.6% | NCI-H522 lung 87.3% | A549/ATCC NSCLC 101% | 786-0 renal 53.9% | COLO 205 colon 119%

Cn1cc(-c2cc(N)n3nc(-c4cn(C)c5ccccc45)cc3n2)c2ccccc21
inactive: NCI-H226 lung 113% | NCI-H322M lung 98.5% | HOP-62 NSCLC 108% | NCI-H460 lung 93.3% | HOP-92 NSCLC 88.8% | NCI-H522 lung 109% | A549/ATCC NSCLC 75.8% | 786-0 renal 63.7% | COLO 205 colon 123%

COc1ccc(/C=N/NC2=NC3C(S2)N(C)C(=O)N3C)cc1 (stereo not given)
active: NCI-H460 lung 9.74% | NCI-H522 lung -9.16% | COLO 205 colon 7.48%
inactive: NCI-H226 lung 57.9% | NCI-H322M lung 47.5% | HOP-62 NSCLC 29.1% | HOP-92 NSCLC 30.7% | A549/ATCC NSCLC 48.6% | 786-0 renal 43.9%
